Reference: PubChem BioAssay (NCI)
Values joined by “and” are separate entries in the source; they are usually repeats but may differ in a detail not shown here. Identical values can stand only once. The panel holds about 79,000 compounds, 15% with a hit somewhere; the sample as a whole holds those more often. More than one record can exist for a structure, and the calls need not agree. Active and inactive are the calls of the source. Cut-off read from the data, not from the text of the source: active = growth inhibition above about 70%; inactive = the rest.

Legend:
[1] = NCI Yeast Anticancer Drug Screen. Data for the rad52 strain (AID 147);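 note: 0% = growth of vehicle-treated control cultures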; conditions: S. cerevisiae rad52 mutant growth inhibition, stronger effect = higher value
Method in brief: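 Screen used a yeast mutant impaired in DNA repair. After compound exposure, growth was measured. Values reflect inhibition compared with vehicle-treated cells.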

[2] = NCI Yeast Anticancer Drug Screen. Data for the wt1 strain (AID 149);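 note: 0% = growth of vehicle-treated wt1 cultures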; conditions: S. cerevisiae wt1 strain (SPY 50644) growth inhibition, stronger effect = higher value
Method in brief: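 Compounds are added to wt1 yeast cultures. Growth is then measured. Inhibition is expressed relative to vehicle-treated controls.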

[3] = NCI Yeast Anticancer Drug Screen. Data for the rad50EPP+ strain (AID 151);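 note: 0% = growth of vehicle-treated control cultures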; conditions: S. cerevisiae rad50 mutant strain, stronger effect = higher value
Method in brief: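 Exposing the rad50EPP+ strain to each compound, growth was compared with vehicle-only cultures to give inhibition.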

[4] = NCI Yeast Anticancer Drug Screen. Data for the mgt1 strain (AID 153); conditions: S. cerevisiae mgt1 mutant growth inhibition, stronger effect = higher value
Method in brief: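 Genetically defined yeast (mgt1) treated with compound; inhibition of growth expressed against vehicle-treated controls.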

[5] = NCI Yeast Anticancer Drug Screen. Data for the rad50 strain (AID 155);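 note: 0% = growth of vehicle-only cultures of the same strain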; conditions: S. cerevisiae rad50 strain growth inhibition, stronger effect = higher value
Method in brief: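 Inhibition values express reduced yeast growth in compound-treated cultures relative to vehicle-treated controls.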

[6] = NCI Yeast Anticancer Drug Screen. Data for the mec2-1 strain (AID 157); conditions: S. cerevisiae mec2-1 strain, stronger effect = higher value
Method in brief: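 Readout is yeast growth inhibition, normalised to vehicle-treated controls, in the mec2-1 strain exposed to compound.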

[7] = NCI Yeast Anticancer Drug Screen. Data for the rad14 strain (AID 159);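 note: 0% = growth of vehicle-treated control cultures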; conditions: S. cerevisiae rad14 strain growth inhibition, stronger effect = higher value
Method in brief: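 A mutant yeast strain defective in DNA damage repair is treated with compound; inhibition of its growth is scored against untreated, vehicle-exposed cultures.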

[8] = NCI Yeast Anticancer Drug Screen. Data for the sgs1 mgt1 strain (AID 161);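 note: 0% = growth of cultures given vehicle only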; conditions: S. cerevisiae sgs1 mgt1 strain, stronger effect = higher value
Method in brief: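 Percent growth inhibition was derived by comparing compound-exposed mutant yeast with vehicle-exposed cultures. The strain carries alterations in DNA damage repair.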

[9] = NCI Yeast Anticancer Drug Screen. Data for the CLN2oe strain (AID 163);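 note: 0% = growth of vehicle-only control cultures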; conditions: S. cerevisiae CLN2oe strain, stronger effect = higher value
Method in brief: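 Values reflect how much compound exposure reduced yeast growth, referenced to vehicle-exposed cells. Assay organism is a strain with a defined genetic change affecting cell-cycle control.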

[10] = NCI Yeast Anticancer Drug Screen. Data for the cln2 rad14 strain (AID 165);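 note: 0% = growth equal to vehicle treated cultures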; conditions: S. cerevisiae cln2 rad14 strain, stronger effect = higher value
Method in brief: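 Relative to vehicle controls, growth inhibition of compound-treated cln2 rad14 yeast was recorded.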

[11] = NCI Yeast Anticancer Drug Screen. Data for the bub3 strain (AID 167); conditions: S. cerevisiae bub3 mutant strain, stronger effect = higher value
Method in brief: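 Steps: expose the mutant yeast strain to compound; grow alongside vehicle-treated cultures; measure growth; express inhibition against the vehicle cultures.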

[12] = NCI Yeast Anticancer Drug Screen. Data for the wt2 strain (AID 169);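 note: 0% = growth of vehicle-treated yeast cultures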; conditions: S. cerevisiae wt2 strain growth inhibition, stronger effect = higher value
Method in brief: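 Values express reduction in yeast growth under compound treatment, referenced to vehicle-treated cells.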

[13] = NCI Yeast Anticancer Drug Screen. Data for the mlh1 strain (AID 171);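 note: 0% = growth of vehicle-treated control cultures of the same strain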; conditions: S. cerevisiae mlh1 strain growth inhibition, stronger effect = higher value
Method in brief: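 Steps: expose the defined-mutant yeast strain to compound; expose a parallel culture to vehicle; measure growth; express compound effect as inhibition relative to the vehicle culture.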

[14] = NCI Yeast Anticancer Drug Screen. Data for the sgs1 strain (AID 173);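 note: 0% = growth of vehicle-only control cultures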; conditions: S. cerevisiae sgs1 mutant, stronger effect = higher value
Method in brief: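 Treat defined-mutant yeast with compound; measure growth; calculate inhibition relative to vehicle-treated cells.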

[15] = NCI Yeast Anticancer Drug Screen. Data for the mlh1 rad18 strain (AID 175); conditions: S. cerevisiae mlh1 rad18 strain growth inhibition, stronger effect = higher value
Method in brief: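 Test agents were incubated with a yeast strain of defined genotype (DNA damage repair defect). Inhibition of growth was derived by comparison with vehicle-exposed cultures.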

[16] = NCI Yeast Anticancer Drug Screen. Data for the rad18 strain (AID 177); conditions: S. cerevisiae rad18 mutant growth inhibition, stronger effect = higher value
Method in brief: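 A genetically defined yeast mutant impaired in DNA damage repair was treated with test compounds, then its growth was measured against cultures receiving vehicle alone.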

[17] = at 5.0 µM (retest, dose inferred, filed as 0.5)
[18] = at 50.0 µM (retest, dose inferred, filed as 5.0)

Measured: growth inhibition

O=C(O)C1C2C=CC(C2)C1c1ccccc1 (stereo not drawn)
active: [11]; at 33.0 µM 73% | [11]; [18] 93% | [11]; at 100.0 µM 85%
inactive: [1]; at 1.2 µM -1% | [1]; at 3.7 µM 0% | [1]; at 11.0 µM -2% | [1]; at 33.0 µM -3% | [1]; at 100.0 µM 5% | [2]; at 1.2 µM -3% | [2]; at 3.7 µM -1% | [2]; at 11.0 µM -3% | [2]; at 33.0 µM -9% | [2]; at 100.0 µM 1% | [3]; at 1.2 µM -6% | [3]; at 3.7 µM -8% | [3]; at 11.0 µM -6% | [3]; at 33.0 µM -5% | [3]; at 100.0 µM 0% | [4]; at 1.2 µM -1% | [4]; at 3.7 µM -1% | [4]; at 11.0 µM -4% | [4]; at 33.0 µM -5% | [4]; at 100.0 µM 2% | [5]; at 1.2 µM -1% | [5]; at 3.7 µM 26% | [5]; [17] -1% | [5]; at 11.0 µM 1% | [5]; at 33.0 µM 0% | [5]; [18] 4% | [5]; at 50.0 µM 10.9% and 4.35% | [5]; at 100.0 µM 17% | [6]; at 1.2 µM 0% | [6]; at 3.7 µM 0% | [6]; [17] -1% | [6]; at 11.0 µM 0% | [6]; at 33.0 µM -1% | [6]; [18] 3% | [6]; at 50.0 µM 1.4% and 9.7% | [6]; at 100.0 µM 9% | [7]; at 1.2 µM -5% | [7]; at 3.7 µM -7% | [7]; at 11.0 µM -10% | [7]; at 33.0 µM -11% | [7]; at 100.0 µM -4% | [8]; [17] -3% | [8]; [18] 3% | [8]; at 50.0 µM 7% and -6.6% | [9]; at 1.2 µM -4% | [9]; at 3.7 µM -10% | [9]; at 11.0 µM -4% | [9]; at 33.0 µM -6% | [9]; at 100.0 µM 5% | [10]; [17] -5% | [10]; [18] -5% | [10]; at 50.0 µM -0.2% and 0.6% | [11]; at 1.2 µM 6% | [11]; at 3.7 µM 20% | [11]; [17] 34% | [11]; at 11.0 µM 45% | [12]; at 1.2 µM -2% | [12]; at 3.7 µM 5% | [12]; at 11.0 µM -4% | [12]; at 33.0 µM -3% | [12]; at 100.0 µM 8% | [13]; at 1.2 µM -1% | [13]; at 3.7 µM 0% | [13]; at 11.0 µM 1% | [13]; at 33.0 µM 0% | [13]; at 100.0 µM 11% | [14]; at 1.2 µM -5% | [14]; at 3.7 µM -5% | [14]; at 11.0 µM -5% | [14]; at 33.0 µM 6% | [14]; at 100.0 µM 40% | [15]; [17] -3% | [15]; [18] 5% | [15]; at 50.0 µM 10.6% and 6.5% | [16]; at 1.2 µM -1% | [16]; at 3.7 µM -3% | [16]; at 11.0 µM -2% | [16]; at 33.0 µM 10% | [16]; at 100.0 µM 60%
30.1% (inactive) and 95.9% (active): [11]; at 50.0 µM
